Values joined by “and” are separate entries in the source; they are usually repeats but may differ in a detail not shown here. Equal entries are not always repeated. Inconclusive results are not listed. A call without a number means that no potency is given here. Some compounds were tested as several samples or in several runs, with calls that do not always agree. Active and inactive are the calls of the source. The call rests on the fitted dose curve; in most records, active means well fitted curve in the direction sought with a large enough effect in the repeat runs; inconclusive means weak or mixed curves; inactive means no such curve, though single readings can be large; an effect the other way counts as inactive or inconclusive.
Columns and labels:
[1] = qHTS RealTime-Glo MT Cell Viability Assay in HepG2 cells - 8 hour (AID 1224873); further: nearly all actives have a fitted effect of over 55% in size; further: potency means the concentration at half of the fitted maximal effect
Procedure, shortened: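 Real-time viability: cells seeded at 600 per well together with NanoLuc and cell-permeant prosubstrate, compounds added after 5 h incubation. Luminescence tracked at 0, 8, 16, 24, 32 and 40 h of exposure.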

[2] = qHTS RealTime-Glo MT Cell Viability Assay in HEK293 cells - 40 hour (AID 1224874); settings: RealTime-Glo luminescence; max response: stronger effect = lower value; further: nearly all actives have a fitted effect of over 50% in size; further: potency means the concentration at half of the fitted maximal effect
Procedure, shortened: (§1)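 Cells were seeded together with NanoLuc luciferase and a prosubstrate that viable cells reduce to a luciferase substrate. After a 5 h incubation at 37 C/5% CO2, compounds were added and luminescence was measured repeatedly during 40 h of treatment.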

[3] = A CellTox Green Cytotoxicity Assay to monitor cytotoxicity in HEK293 cells - 24 hour (AID 1224875); further: nearly all actives have a fitted effect of over 45% in size; further: potency means the concentration at half of the fitted maximal effect
Procedure, shortened: (§2)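 Nonlytic real-time cytotoxicity: HEK293 + CellTox Green reagent plated, 5 h preincubation, pintool compound addition (23 nL in DMSO), 37 C for 40 h, fluorescence measured at successive time points.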

[4] = qHTS RealTime-Glo MT Cell Viability Assay in HepG2 cells - 32 hour (AID 1224877); further: nearly all actives have a fitted effect of over 55% in size; further: potency means the concentration at half of the fitted maximal effect
Procedure, shortened: (§3)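 HepG2 cells were seeded at 600 cells/well together with NanoLuc luciferase and a cell-permeant prosubstrate, preincubated 5 h at 37 C/5% CO2, then pin-dosed with compounds in DMSO. Nonlytic luminescence from viable cells was read at each time point.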

[5] = A CellTox Green Cytotoxicity Assay to monitor cytotoxicity in HepG2 cells - 24 hour (AID 1224878); further: nearly all actives have a fitted effect of over 45% in size; further: potency means the concentration at half of the fitted maximal effect
Procedure, shortened: (§4)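 Read-out is fluorescence of a cyanine dye excluded from live cells that stains DNA of dead HepG2 cells, with signal proportional to cytotoxicity. Plates were read at 0, 8, 16, 24, 32 and 40 h after compound addition.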

[6] = A CellTox Green Cytotoxicity Assay to monitor cytotoxicity in HepG2 cells - 40 hour (AID 1224879); further: nearly all actives have a fitted effect of over 40% in size; further: potency means the concentration at half of the fitted maximal effect
Procedure, shortened: as §4

[7] = A CellTox Green Cytotoxicity Assay to monitor cytotoxicity in HEK293 cells - 32 hour (AID 1224881); further: nearly all actives have a fitted effect of over 40% in size; further: potency means the concentration at half of the fitted maximal effect
Procedure, shortened: as §2

[8] = A CellTox Green Cytotoxicity Assay to monitor cytotoxicity in HepG2 cells - 0 hour (AID 1224882); further: nearly all actives have a fitted effect of over 35% in size
Procedure, shortened: as §4

[9] = A CellTox Green Cytotoxicity Assay to monitor cytotoxicity in HEK293 cells - 8 hour (AID 1224884); further: nearly all actives have a fitted effect of over 35% in size; further: potency means the concentration at half of the fitted maximal effect
Procedure, shortened: as §2

[10] = qHTS RealTime-Glo MT Cell Viability Assay in HepG2 cells - 16 hour (AID 1224885); further: nearly all actives have a fitted effect of over 50% in size; further: potency means the concentration at half of the fitted maximal effect
Procedure, shortened: as §3

[11] = qHTS RealTime-Glo MT Cell Viability Assay in HEK293 cells - 24 hour (AID 1224886); further: nearly all actives have a fitted effect of over 50% in size; further: potency means the concentration at half of the fitted maximal effect
Procedure, shortened: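 HEK293 cells were seeded at 600 cells/well together with NanoLuc luciferase and cell-permeant prosubstrate, preincubated 5 h at 37 C/5% CO2, then given compound in DMSO by pintool. Luminescence from viable-cell prosubstrate reduction was read repeatedly over 40 h.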

[12] = qHTS RealTime-Glo MT Cell Viability Assay in HEK293 cells - 8 hour (AID 1224887); further: nearly all actives have a fitted effect of over 50% in size; further: potency means the concentration at half of the fitted maximal effect
Procedure, shortened: as §1

[13] = A CellTox Green Cytotoxicity Assay to monitor cytotoxicity in HEK293 cells - 16 hour (AID 1224888); further: nearly all actives have a fitted effect of over 35% in size; further: potency means the concentration at half of the fitted maximal effect
Procedure, shortened: as §2

[14] = qHTS RealTime-Glo MT Cell Viability Assay in HepG2 cells - 0 hour (AID 1224889); further: nearly all actives have a fitted effect of over 50% in size
Procedure, shortened: as §3

[15] = A CellTox Green Cytotoxicity Assay to monitor cytotoxicity in HepG2 cells - 8 hour (AID 1224890); further: nearly all actives have a fitted effect of over 45% in size
Procedure, shortened: as §4

[16] = qHTS assay to identify small molecule antagonists of the estrogen receptor alpha (ER-alpha) signaling pathway using the BG1 cell line in the presence of 0.1 nM 17-beta-estradiol - cell viability counter screen (AID 1259241); further: nearly all actives have a fitted effect of over 40% in size; further: potency means the concentration at half of the fitted maximal effect
Procedure, shortened: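 Live-cell protease activity (CellTiter-Fluor fluorescence, 30 min) was read in the same wells after VM7Luc4E2 cells had been exposed to compounds with 0.1 nM 17beta-estradiol for 22 hr at 37C.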

[17] = A CellTox Green Cytotoxicity Assay to monitor cytotoxicity in HepG2 cells - 16 hour (AID 1224876); further: nearly all actives have a fitted effect of over 45% in size; further: potency means the concentration at half of the fitted maximal effect
Procedure, shortened: as §4

[18] = qHTS RealTime-Glo MT Cell Viability Assay in HEK293 cells - 0 hour (AID 1224880)
Procedure, shortened: as §1

[19] = A CellTox Green Cytotoxicity Assay to monitor cytotoxicity in HepG2 cells - 32 hour (AID 1224883); further: nearly all actives have a fitted effect of over 50% in size; further: potency means the concentration at half of the fitted maximal effect
Procedure, shortened: as §4

Compound | Potency [1] | max response [2] | Potency [3] | Potency [4] | Potency [5] | Potency [6] | Potency [7] | Potency [8] | Potency [9] | Potency [10] | Potency [11] | Potency [12] | Potency [13] | Potency [14] | Potency [15] | Potency [16] | Potency [17] | Potency [18] | Potency [19] | Potency [2]
Oc1ccc(Cl)c(Cl)c1 | inactive | -18.2% (inactive) | inactive | inactive | inactive | inactive | inactive | inactive | inactive | inactive | inactive | inactive | inactive | inactive | inactive | inactive |  |  |  | 
CC(C)c1c(CN(C)C(C)Cc2ccccc2)n(C)n(-c2ccccc2)c1=O (stereo not given) | inactive |  | inactive |  | inactive | inactive | inactive | inactive | inactive | inactive |  |  | inactive |  | inactive | inactive | inactive | inactive | inactive | 
CC(C)[C@@H](Nc1ccc(C(F)(F)F)cc1Cl)C(=O)OC(C#N)c1cccc(Oc2ccccc2)c1 (stereo not given in full) |  | -6.7% (inactive) | inactive | inactive | inactive | inactive | inactive | inactive | inactive | inactive | inactive |  |  | inactive | inactive |  |  | inactive | inactive | 
CC1=C2C[C@H]3[C@@H](CC=C4C[C@@H](O)CC[C@@]43C)[C@@H]2CC[C@]12O[C@@H]1C[C@H](C)CN[C@H]1[C@H]2C | inactive |  |  | inactive |  | 26.8 µM (active) |  |  | inactive | inactive | 16.9 µM (active) |  | inactive |  | inactive |  |  | inactive | 26.8 µM (active) | 16.9 µM (active)
CC1(C)[C@H](/C=C2\CCSC2=O)[C@@H]1C(=O)OCc1coc(Cc2ccccc2)c1 |  |  | inactive |  | inactive | inactive | inactive | inactive | inactive |  |  | 38.9 µM (active) | inactive | inactive | inactive | inactive | inactive | inactive | inactive | 
CCO/N=C(\CC)C1=C(O)CC(c2c(C)cc(C)cc2C)CC1=O (stereo not given) | inactive |  | inactive | inactive |  |  | inactive | inactive | inactive | inactive |  |  | inactive |  |  |  |  |  |  | 
[C-]1=CC=CC1.[Cl][Zr+2][Cl].c1cc[cH-]c1 | inactive |  | inactive |  | inactive | inactive | inactive | inactive | inactive |  |  |  | inactive | inactive | inactive | inactive |  | inactive | inactive | 
CC1(C)C(C=C(Cl)Cl)C1C(=O)OC(C#N)c1ccc(F)c(Oc2ccccc2)c1 (stereo not given) |  | -18.6% (inactive) | inactive | inactive | inactive | inactive | inactive | inactive | inactive |  | inactive |  |  | inactive | inactive |  | inactive | inactive |  | 
CN(C)C(=S)SSC(=S)N(C)C | 48.3 µM (active) and 24.5 µM (active) and 3.01 µM (active) |  | 27.2 µM (active) and 27.5 µM (active) | 54.2 µM (active) and 245 nM (active) and 169 nM (active) | 436 nM (active) and 21.3 µM (active) | 216 nM (active) and 275 nM (active) and 134 nM (active) | 4.83 µM (active) and 1.23 µM (active) and 213 nM (active) | inactive | 49 µM (active) and inactive | 48.3 µM (active) and 1.74 µM (active) and 2.68 µM (active) | 272 nM (active) and 195 nM (active) and 21.3 µM (active) | 43 µM (active) and 27.5 µM (active) | 43 µM (active) and 38.9 µM (active) | inactive |  | 676 nM (active) and 6.86 µM (active) and 266 nM (active) |  | inactive | 309 nM (active) and 134 nM (active) | 216 nM (active) and 219 nM (active) and 9.52 µM (active)
CC(C)=CCN1CC[C@@]2(C)c3cc(O)ccc3C[C@@H]1[C@@H]2C | inactive |  | inactive | inactive |  |  | inactive | inactive | inactive | inactive |  | inactive | inactive | inactive | inactive |  | inactive | inactive |  | 
CC(C)C(Br)C(=O)NC(N)=O (stereo not given) | inactive | 7.13% (inactive) | inactive | inactive |  | inactive | inactive | inactive | inactive | inactive | inactive | inactive | inactive | inactive | inactive | inactive |  | inactive | inactive | 
O=[N+]([O-])c1cc(C(F)(F)F)c(Cl)c([N+](=O)[O-])c1Nc1ncc(C(F)(F)F)cc1Cl | 24.5 µM (active) |  | 38.9 µM (active) |  |  | 3.89 µM (active) | 24.5 µM (active) | inactive |  | 24.5 µM (active) | 1.74 µM (active) | 5.49 µM (active) | 49 µM (active) | inactive | inactive |  | 43.6 µM (active) | inactive | 4.9 µM (active) | 1.55 µM (active)
O.O.O.O=C([O-])[C@H]([O-])[C@@H]([O-])C(=O)[O-].O=C([O-])[C@H]([O-])[C@@H]([O-])C(=O)[O-].[K+].[K+].[Sb+3].[Sb+3] |  |  | inactive |  |  |  | inactive | inactive |  |  |  | inactive | inactive | inactive | inactive | 48.8 µM (active) |  | inactive |  | 
Oc1cccc(Cl)c1Cl | inactive |  | inactive | inactive | inactive | inactive | inactive |  | inactive | inactive |  | inactive |  |  | inactive | inactive | inactive | inactive | inactive | 
CC(C)N(C(=O)CCl)c1ccccc1 |  |  | inactive |  | inactive | 43.6 µM (active) | inactive | inactive |  |  | 49 µM (active) | inactive | inactive |  | inactive | inactive | inactive | inactive | 49 µM (active) | 49 µM (active) and 38.9 µM (active)
O=C(NC(=O)c1ccccc1Cl)Nc1ccc(OC(F)(F)F)cc1 | inactive |  | inactive | inactive | inactive | inactive | inactive | inactive | inactive | inactive |  | inactive | inactive | inactive | inactive | inactive | inactive | inactive | inactive | 
C#CCC1=C(C)C(OC(=O)C2C(C=C(C)C)C2(C)C)CC1=O (stereo not given) | inactive |  | inactive | inactive | inactive | inactive | inactive | inactive | inactive | inactive |  |  | inactive | inactive | inactive | inactive | inactive | inactive | inactive | 
CC[C@]1(O)CC[C@H]2[C@@H]3CCC4=CCCC[C@@H]4[C@H]3CC[C@@]21C | inactive |  | inactive | inactive | inactive | 23.9 µM (active) | inactive | inactive | inactive | inactive |  | inactive | inactive | inactive | inactive | inactive |  | inactive |  | 
